High-throughput results deposited in PubChem BioAssay by Broad Institute.
The full list was thinned out, with hits kept by preference.
EZH2 inh – inhibitors of human EZH2/PRC2 methyltransferase | PRC2 H3K27 methylation, DELFIA TRF, 1 h | inhibition, % at 12.5 µM | Q15910 | 57,000 tested, 0.35% active;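 active means mean inhibition of replicates at least 50% and every single replicate also reaching 50%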;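 further: dimethyl H3K27 on biotinylated H3 21-44 peptide detected by antibody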
Target sequence (Q15910 whole entry, looked up): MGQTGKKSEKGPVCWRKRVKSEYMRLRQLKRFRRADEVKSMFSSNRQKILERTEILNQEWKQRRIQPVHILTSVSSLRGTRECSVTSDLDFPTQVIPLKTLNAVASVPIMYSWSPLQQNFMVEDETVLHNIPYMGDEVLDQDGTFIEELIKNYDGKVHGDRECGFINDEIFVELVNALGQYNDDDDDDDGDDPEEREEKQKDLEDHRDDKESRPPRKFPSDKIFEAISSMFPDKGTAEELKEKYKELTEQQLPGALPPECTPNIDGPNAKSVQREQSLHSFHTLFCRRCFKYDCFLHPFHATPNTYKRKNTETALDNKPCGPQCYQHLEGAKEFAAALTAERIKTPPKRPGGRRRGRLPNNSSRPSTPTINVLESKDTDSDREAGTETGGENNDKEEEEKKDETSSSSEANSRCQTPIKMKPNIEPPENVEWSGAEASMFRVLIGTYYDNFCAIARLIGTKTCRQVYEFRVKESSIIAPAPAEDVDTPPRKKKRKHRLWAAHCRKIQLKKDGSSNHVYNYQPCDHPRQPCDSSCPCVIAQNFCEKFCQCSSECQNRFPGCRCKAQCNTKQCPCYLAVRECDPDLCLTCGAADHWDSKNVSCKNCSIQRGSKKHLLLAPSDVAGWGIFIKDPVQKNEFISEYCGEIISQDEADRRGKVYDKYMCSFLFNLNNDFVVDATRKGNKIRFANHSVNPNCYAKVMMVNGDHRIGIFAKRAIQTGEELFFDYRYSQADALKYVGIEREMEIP
Of the large screens only hits and unclear results are named; the others gave an inactive call.

COC(=O)c1ccccc1NC(=O)c1ccc(NC(=O)C(C)Oc2ccccc2)cc1 (stereo unspecified)	none
Cc1ccc2nc(-c3ccc(NC(=O)[C@@H]4CCCC[C@@H]4C(=O)O)cc3)sc2c1	none
COC(=O)c1ccccc1NC(=O)C(C)NS(=O)(=O)c1ccc(Cl)cc1 (stereo unspecified)	none
Cc1cccc(C(=O)O)c1NC(=O)C(C)Oc1ccc(Cl)cc1Cl (stereo unspecified)	none
COCCOC(=O)N1C(=O)[C@@]2(c3ccccc31)[C@H](c1ccccc1OCCO)N1[C@H](c3ccccc3)[C@H](c3ccccc3)OC(=O)[C@H]1[C@@H]2C(=O)N1CCc2cc(OC)c(OC)cc2C1	none
CC1(C)CC[C@]2(C(=O)O[C@@H]3O[C@H](CO)[C@@H](O)[C@H](O)[C@H]3O)CC[C@]3(C)C(=CCC4[C@@]5(C)C[C@@H](O)[C@H](O)C(C)(C)C5CC[C@]43C)C2[C@@H]1O (stereo partly specified)	EZH2 inh 68
CCC(Sc1ccccn1)C(=O)Nc1ccc(Br)cc1 (stereo unspecified)	none
CCc1nnc(SCC(=O)Nc2cccc([N+](=O)[O-])c2)o1	none
COC(=O)CCC(=O)Nc1ccc(C(N)=O)cc1	none
C[C@H]1[C@H](C)CC[C@]2(C(=O)O)CC[C@]3(C(=O)O)C(=CCC4[C@@]5(C)CC[C@H](O[C@@H]6O[C@@H](C)[C@H](O)[C@@H](O)[C@H]6O)C(C)(C)C5CC[C@]43C)[C@H]12 (stereo partly specified)	none
CCCCCCCCc1ccc(-c2ccc(C(=O)O)cc2)cc1	EZH2 inh 72
COc1cc(C2OCC3(OC4OC(CO)C(O)C(O)C4O)C(c4ccc(O)c(OC)c4)OCC23)ccc1O (stereo unspecified)	none
O=C(NC1CCCC1)c1c(NC(=O)c2cc(-c3ccccn3)nc3ccccc23)sc2c1CCC2	none
O=C1c2ccccc2C2=Nc3ccccc3SC(c3ccsc3)C12 (stereo unspecified)	none
C=CCNc1oc(CC(C)C)nc1C#N	none
O=C(N/N=C/c1cc(Cl)cc(Cl)c1O)c1ccccn1	none
CC1(C)[C@H]2CC=C(/C=N\NC(=O)CCCCCC(=O)Nc3ccccc3O)[C@@H]1C2	none
O=C(Nc1cccc(Cn2cccn2)c1)c1cc(-c2ccccc2)nc2ccccc12	none
Cc1ccc(-c2nc(S(=O)(=O)c3ccc(Cl)cc3)c(SCC(N)=O)o2)cc1	none
COC(=O)C1=CO[C@@H](O[C@@H]2O[C@H](CO)[C@@H](O)[C@H](O)[C@H]2O)[C@@H]2[C@@](C)(O)[C@@H](OC(=O)/C=C/c3ccc(OC)c(O)c3)C[C@]12O	EZH2 inh 52
O=C(N/N=C/c1ccc(B(O)O)cc1)c1ccccn1	none
O=C(CCCCCCC(=O)Nc1ccccc1O)N/N=C/c1ccc2ccccc2c1O	none
COc1ccc(-c2cc(-c3cccs3)nc(SC(C(=O)O)c3ccccc3)c2C#N)cc1 (stereo unspecified)	EZH2 inh 72
COC(=O)CCCCCCC(=O)N/N=C/c1ccc(-c2ccccc2)c(F)c1	EZH2 inh 60
Cn1c(SCC(=O)Nc2ccc3c(c2)oc2ccccc23)nc2ccccc2c1=O	none
Cc1cc(N)n(-c2ccc(Oc3ccccc3)cc2S(=O)(=O)O)n1	none
C=CCn1c2ccccc2c2nnc(SCc3ccccc3F)nc21	none
CCCCCCCCCCC(C)(C)C(=O)Nc1c(OC)cc(OC)cc1OC	EZH2 inh 85
COc1cc(NC(=O)CSc2nc(C)cc(=O)[nH]2)c(OC)cc1Cl	none
CC(C)(C)[S@@](=O)N1Cc2cc(C(=O)NCc3ccncc3)nc(-c3cccc(-c4ccc(C#N)cc4)c3)c2[C@H]1CCO	none
O=C(O)CCCCCCC(=O)N/N=C/CCC1CCCCC1	none
C[C@H]1CN([C@@H](C)CO)S(=O)(=O)c2ccc(C3=CCCC3)cc2O[C@@H]1CN(C)C(=O)CC1CC1	none
CC1(C)CC[C@]2(C(=O)O[C@@H]3O[C@H](CO)[C@@H](O)[C@H](O)[C@H]3O)CC[C@]3(C)C(=CCC4[C@@]5(C)CC[C@H](OC6O[C@H](CO)[C@@H](O)[C@H](O[C@@H]7O[C@H](CO)[C@@H](O)[C@H](O)[C@H]7O)[C@H]6O)C(C)(C)C5CC[C@]43C)[C@@H]2C1 (stereo partly specified)	none
COc1ccc(OC)c(NC(=O)COc2ccc(C(C)(C)C)cc2)c1	none
c1cc(-c2nn[nH]n2)ccc1OCc1nn[nH]n1	none
COc1c(O)cc2c(=O)oc3c(OC)c(O[C@@H]4OC[C@@H](O)[C@H](O)[C@H]4O)cc4c(=O)oc1c2c34	EZH2 inh 80
CC1(C)CC(=O)C2=C(C1)N(CCCN1CCOCC1)C(=O)C2(NC(=O)c1ccccc1)C(F)(F)F (stereo unspecified)	none
CN(C)/C=C/C=C1C(=O)CCCC1=O	EZH2 inh 54
COC(=O)c1ccn(COc2ccccc2Cl)n1	none
N#Cc1c(C(F)(F)F)cc(-c2cccs2)nc1SCC(O)COc1ccc(Cl)cc1 (stereo unspecified)	none
CC(C)(c1ccc(NS(=O)(=O)C(F)(F)F)cc1)c1ccc(C(C)(C)c2cccc(NS(=O)(=O)C(F)(F)F)c2)cc1	EZH2 inh 52
CC(C)CC(=O)O[C@@H]1OC=C(CO[C@@H]2O[C@H](CO)[C@@H](O)[C@H](O)[C@H]2O)[C@H]2C[C@H](O)[C@@](C)(O)[C@@H]12	none
C=C1CC(O)C2C(=C)C(=O)OC2C2C(=C)C(OC3OC(CO)C(O)C(OC(=O)/C=C/c4ccc(O)c(O)c4)C3O)CC12 (stereo unspecified)	EZH2 inh 76
CN(C)c1ccc(/C=N/NC(=O)c2ccc(C(=O)NO)cc2)cc1	none
N#Cc1c(C(F)(F)F)cc(-c2cccs2)nc1SCC(=O)Nc1c(F)cccc1F	none
